Among the data in PubChem BioAssay (NCI) are growth values, retold here.

Test systems include SK-MEL-2 melanoma; SN12C renal; UO-31 renal; TK-10 renal; ACHN renal; CAKI-1 renal; A498 renal; CCRF-CEM leukemia; MOLT-4 leukemia; SR leukemia; RPMI-8226 leukemia; OVCAR-8 ovarian; OVCAR-5 ovarian; OVCAR-4 ovarian; SK-OV-3 ovarian; IGROV1 ovarian; OVCAR-3 ovarian; HS 578T breast; NCI/ADR-RES ovarian; EKVX NSCLC.
Assay in all cases: NCI-60 one-dose screen, 48 h (100 = growth as untreated, 0 = no growth, -100 = all killed)
Holding throughout (conditions): 10 µM unless noted

Compounds without any hit were thinned out: in the full panel of roughly 83,000, 20% have a hit.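 Values shown are percent growth following 48 h exposure of cells in 96-well plates to a single concentration of compound; below 10 was considered active.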 Unmarked numbers belong to inactive results. The source made the active and inactive calls.

As to `CC(=O)Nc1ccc(S(=O)(=O)N2C(=O)CCC2C(=O)Nc2ccccc2)cc1` (stereo unspecified), the growth was 43.9% in the assay with SK-MEL-2 melanoma; 40.4% in the assay with SN12C renal; 14.1% in the assay on UO-31 renal; 27.5% in the assay with TK-10 renal; 30.4% with ACHN renal; 9.53% (active) in the assay on CAKI-1 renal. Besides, the growth is 2.01% (active) with A498 renal; 17.7% with CCRF-CEM leukemia; 28.8% with MOLT-4 leukemia; 28% in the assay with SR leukemia; 26.7% in the assay with RPMI-8226 leukemia; 40.4% in the assay on OVCAR-8 ovarian. In addition, the growth with OVCAR-5 ovarian was 58.4%; with OVCAR-4 ovarian it was 39.9%; with SK-OV-3 ovarian, 57.5%; in the assay on IGROV1 ovarian it was 28.9%; with OVCAR-3 ovarian, 28.1%; in the assay with HS 578T breast, 63.1%. The growth in the assay on NCI/ADR-RES ovarian was 41.5%.
For the compound `O=C(Nc1ccccc1)OCC1OCOC(COC(=O)Nc2ccccc2)C1OC(=O)Nc1ccccc1` (stereo unspecified), the growth in the assay on SK-MEL-2 melanoma was 109%; in the assay on SN12C renal, 77.3%; with UO-31 renal it was 85.6%; with TK-10 renal, 83.3%; with ACHN renal, 48.4%; in the assay with CAKI-1 renal, 91.7%. Also, the growth in the assay with A498 renal was 69%; with CCRF-CEM leukemia, 29.5%; in the assay on MOLT-4 leukemia, 73.8%; in the assay on SR leukemia, 18.1%; in the assay on RPMI-8226 leukemia it was 40.1%; in the assay with OVCAR-8 ovarian, 32%. In addition, the growth in the assay with OVCAR-5 ovarian is 52.5%; in the assay on OVCAR-4 ovarian, -44.6% (active); in the assay on SK-OV-3 ovarian, 91.5%; in the assay with IGROV1 ovarian, 70.8%; in the assay with OVCAR-3 ovarian, 28.8%; in the assay on HS 578T breast it was 67.7%. Also, the growth in the assay on NCI/ADR-RES ovarian was 69.8%.
On to `O=C(Nc1ccc(F)c(Cl)c1)c1n[nH]c(=O)c2ccccc12`, for which the growth in the assay on SK-MEL-2 melanoma was 74.8%; with EKVX NSCLC, 123%; in the assay with SN12C renal it was 98.1%; in the assay on UO-31 renal, 106%; in the assay with TK-10 renal it was 157%; with ACHN renal it was 89.1%. Moreover, the growth is 89.5% in the assay on CAKI-1 renal; 105% in the assay with CCRF-CEM leukemia; 97.2% in the assay with MOLT-4 leukemia; 119% in the assay with RPMI-8226 leukemia; 95.4% with OVCAR-8 ovarian; 107% in the assay on OVCAR-5 ovarian. The growth in the assay on OVCAR-4 ovarian is 96.1%; with SK-OV-3 ovarian, 119%; with IGROV1 ovarian, 8.17% (active); in the assay with OVCAR-3 ovarian it was 94.6%; with HS 578T breast, 129%; in the assay with NCI/ADR-RES ovarian it was 112%.
Turning to `c1ccc2nc(-c3ccc4ccccc4n3)ccc2c1`, the growth was 88% in the assay on SK-MEL-2 melanoma; 95.9% with SN12C renal; 78.4% in the assay with UO-31 renal; 116% in the assay with TK-10 renal; 96.4% with ACHN renal; 83.2% in the assay with CAKI-1 renal. Besides, the growth with A498 renal is 97.3%; in the assay with CCRF-CEM leukemia, 90%; in the assay on MOLT-4 leukemia it was 88.3%; with SR leukemia, 86.8%; in the assay on RPMI-8226 leukemia, 90.8%; with OVCAR-8 ovarian, 98.6%. Besides, the growth in the assay with OVCAR-5 ovarian was 97.2%; in the assay on OVCAR-4 ovarian, 92.3%; in the assay with SK-OV-3 ovarian, 90.1%; in the assay with IGROV1 ovarian, 79.5%; with OVCAR-3 ovarian, 97.4%; in the assay on HS 578T breast, 105%. Moreover, the growth in the assay with NCI/ADR-RES ovarian was 99.7%.
For the compound `O=C(CSc1nc(-c2ccc(Cl)cc2)cn1-c1ccc(Cl)cc1)c1ccc(Br)cc1`, the growth was 87% in the assay on SK-MEL-2 melanoma; 62.6% in the assay with SN12C renal; 45.5% in the assay on UO-31 renal; 93% in the assay on TK-10 renal; 22.4% in the assay on ACHN renal; 78.7% in the assay with CAKI-1 renal. Moreover, the growth with A498 renal is 93.8%; in the assay on CCRF-CEM leukemia it was 92.8%; in the assay with MOLT-4 leukemia it was 90.7%; with SR leukemia it was 92.7%; with RPMI-8226 leukemia, 86.1%; in the assay with OVCAR-8 ovarian, 48%. Also, the growth in the assay on OVCAR-5 ovarian was 84.1%; in the assay on OVCAR-4 ovarian, 9.78% (active); with SK-OV-3 ovarian, 79%; with IGROV1 ovarian, 59.9%; in the assay with OVCAR-3 ovarian, 84.9%; in the assay with HS 578T breast, 63.2%. In the assay on NCI/ADR-RES ovarian, the growth was 70.6%.
`NC(=S)NN=C1CCCCC1`: the growth in the assay on SK-MEL-2 melanoma is 107%; in the assay with SN12C renal it was 85.2%; in the assay with UO-31 renal it was 79.8%; with TK-10 renal, 100%; with ACHN renal, 103%; in the assay with CAKI-1 renal, 103%. For the same compound, the growth is 87% in the assay with A498 renal; 39.6% in the assay on CCRF-CEM leukemia; 68.8% with MOLT-4 leukemia; 72.1% in the assay on SR leukemia; 68.8% in the assay with RPMI-8226 leukemia; 68.6% in the assay with OVCAR-8 ovarian. Besides, the growth in the assay on OVCAR-5 ovarian was 104%; in the assay on OVCAR-4 ovarian, 53.6%; in the assay on SK-OV-3 ovarian, 73%; in the assay with IGROV1 ovarian it was 83.7%; in the assay with OVCAR-3 ovarian it was 38%; in the assay on HS 578T breast, 82.3%. Also, the growth in the assay with NCI/ADR-RES ovarian was 72.6%.
For `Cc1ccc(C2=NN(c3ccc(S(N)(=O)=O)cc3)C(c3cn(-c4ccccc4)nc3-c3ccccc3)C2)cc1` (stereo unspecified), the growth was 90% with SK-MEL-2 melanoma; 30.7% with SN12C renal; 30.2% in the assay with UO-31 renal; 84.2% with TK-10 renal; 93% in the assay on ACHN renal; 94.7% with CAKI-1 renal. The growth in the assay on A498 renal was -5.87% (active); with CCRF-CEM leukemia, 40.3%; in the assay on MOLT-4 leukemia, 18.7%; in the assay on SR leukemia, 11.7%; in the assay on RPMI-8226 leukemia, 39.7%; with OVCAR-8 ovarian, 86.3%. The growth in the assay on OVCAR-5 ovarian is 115%; in the assay on OVCAR-4 ovarian, 105%; in the assay with SK-OV-3 ovarian it was 93.4%; in the assay on IGROV1 ovarian, 88.5%; in the assay with OVCAR-3 ovarian, 56.1%; in the assay on HS 578T breast it was 96.6%. The growth in the assay on NCI/ADR-RES ovarian was 90.6%.
`CCCCCCc1nc2c(c(C)nn2-c2ccccc2)c2c1CCCCC2`: the growth with SK-MEL-2 melanoma was 116%; with SN12C renal it was 104%; in the assay with UO-31 renal, 91.5%; with TK-10 renal it was 126%; in the assay with ACHN renal it was 107%; in the assay with CAKI-1 renal, 94.8%. For the same compound, the growth with A498 renal was 104%; with CCRF-CEM leukemia, 101%; in the assay on MOLT-4 leukemia, 106%; in the assay on SR leukemia, 97.7%; with RPMI-8226 leukemia it was 105%; in the assay on OVCAR-8 ovarian, 107%. Besides, the growth in the assay with OVCAR-5 ovarian is 114%; with OVCAR-4 ovarian it was 115%; in the assay with SK-OV-3 ovarian, 95%; in the assay on IGROV1 ovarian, 109%; in the assay on OVCAR-3 ovarian, 107%; with HS 578T breast it was 106%. The growth in the assay on NCI/ADR-RES ovarian is 110%.
